Only a selection was taken, and hits are over-represented in it overall.
Glyco luc inh = increase of ERlucT glycosylation luciferase signal, primary screen, N-linked glycosylation inhibitor project, D54 ERlucT cells, luminescence, set 2; D54 ERlucT glycosylation luciferase reporter, 24 h; percent of 100 nM tunicamycin response; reporter increase, % at 12.5 µM; 0.23% of 360,000 active;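 active = mean luciferase reporter signal, scaled so untreated is 0 and the glycosylation-blocking control 100, at or above a set limit in every replicate; inconclusive = mean reaches the limit but not every replicate does; inactive = mean below the limit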;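 also: luciferase carries N-glycosylation sites so blocking glycosylation raises the light; 0% = median of neutral control wells and 100% = median of 100 nM tunicamycin wells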
PglD DTNB = C. jejuni PglD acetyltransferase inhibitors, primary screen, biochemical, DTNB colorimetric, single point. UDP-N-acetylbacillosamine N-acetyltransferase PglD (Campylobacter jejuni). purified PglD enzyme, DTNB colorimetric CoA detection. inhibition, % at 12.5 µM. 0.098% of 360,000 active. AID 602405, 2012; in the data active = inhibition above about 16%, passing the limit was not always enough; inconclusive = no clear call, values can overlap the other calls
DENV2 CPE rescue = inhibitors of DENV2 cytopathic effect, primary screen, cell-based, plate reader, single concentration. DENV2-infected cells, cytopathic effect rescue. CPE inhibition, % at 9.99 µM. 1.7% of 350,000 active; in the data active = CPE inhibition above about 20%, passing the limit was not always enough; inconclusive = no clear call, values can overlap the other calls; tested in BHK-21 cells;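 also: 0% = median of neutral control wells and 100% = median of positive control wells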
Rtt109 HAT inh = inhibitors of C. albicans Rtt109/Vps75 HAT, primary screen, biochemical, ThioGlo CoA-SH fluorescence, plate reader; Histone acetyltransferase RTT109 (Candida albicans (strain SC5314 / ATCC MYA-2876)), …; purified Rtt109/Vps75, 4 h; inhibition, % at 34.9 µM; 0.16% of 330,000 active; AID 540336, 2011;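 active = inhibition of at least 50% in every replicate; inconclusive = best replicate reaches 50% inhibition but some replicates fall short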
Target sequence (Q5AAJ8 whole entry, looked up): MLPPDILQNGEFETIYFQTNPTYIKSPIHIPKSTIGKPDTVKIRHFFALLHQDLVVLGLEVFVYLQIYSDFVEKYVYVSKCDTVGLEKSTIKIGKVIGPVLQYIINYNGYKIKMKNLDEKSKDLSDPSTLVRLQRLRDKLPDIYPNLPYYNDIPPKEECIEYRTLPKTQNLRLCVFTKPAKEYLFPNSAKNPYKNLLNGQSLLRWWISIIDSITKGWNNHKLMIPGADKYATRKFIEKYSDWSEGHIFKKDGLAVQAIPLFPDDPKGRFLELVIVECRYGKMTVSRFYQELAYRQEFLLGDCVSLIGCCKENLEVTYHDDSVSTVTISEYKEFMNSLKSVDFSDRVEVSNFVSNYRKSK
Active calls of the source: *; ? = inconclusive; nt = no result given; ! = repeats disagree.

SMILES	Glyco luc inh	PglD DTNB	DENV2 CPE rescue	Rtt109 HAT inh
CN1C(=O)c2cc(NC(=O)C3CCCCC3)ccc2OC[C@@H]2O[C@H](CC(=O)NCCc3ccncc3)CC[C@H]21	nt	-3	-4	nt
O=S(=O)(c1ccccc1)N1CC2(C1)[C@@H](c1ccccc1)[C@@H](CO)N2CC1CCCC1	nt	nt	27*	nt
COc1ccc(-c2ccc3c(c2)[C@@H]2[C@@H](CCN2Cc2ccccc2F)[C@H](CO)N3)cc1	nt	nt	23*	nt
CN1c2ccc(-c3ccccc3F)cc2[C@@H]2[C@@H](CCN2S(=O)(=O)c2ccc(F)cc2)[C@H]1CO	nt	2	20	nt
Cc1noc(C)c1S(=O)(=O)Nc1ccc2c(c1)C(=O)N([C@@H](C)CO)C[C@H](C)[C@H](CN(C)S(=O)(=O)c1cn(C)cn1)O2	nt	3	4	nt
CC(C)C[C@@H]1NC(=O)[C@H]2C[C@@H](C(=O)NCCCCCN)[C@@H](c3cccc(OCCO)c3)N2C1=O	nt	nt	32*	nt
C[C@H]1CCCCO[C@H](CN(C)C(=O)Nc2ccc(F)cc2)[C@@H](C)CN([C@@H](C)CO)C(=O)c2cc(NC(=O)Nc3ccc(F)cc3)ccc2O1	nt	0	46*	nt
COCC(=O)N1[C@H](CO)[C@H]2c3ccccc3N(C(=O)c3cccc(OC)c3)C[C@H]21	nt	5	55*	nt
Cc1noc(C)c1NC(=O)Nc1ccc2c(c1)CC(=O)N([C@H](C)CO)C[C@H](C)[C@H](CN(C)C(=O)Nc1ccc(C(F)(F)F)cc1)O2	nt	4	-11	nt
CC(=O)N(C[C@H]1N[C@H](CO)[C@H]1c1ccc(-c2ccc(F)cc2)cc1)C(C)C	nt	2	64*	nt
C[C@H](CO)N1C[C@H](C)[C@@H](CN(C)C(=O)NC2CCCCC2)Oc2ccc(NS(C)(=O)=O)cc2C1=O	2	-4	29*!	5
CCCCC(=O)N/N=C/c1cc([N+](=O)[O-])ccc1N1CCOCC1	2	-6	nt	2
CCCC(=O)N(c1ccc2oc(=O)sc2c1)S(=O)(=O)c1cccs1	5	-1	nt	124*
COc1cccc(/C=C2\SC(=S)N(C(C)C(=O)NC3C=CS(=O)(=O)C3)C2=O)c1 (stereo not drawn)	-6	-12	7	154*
COc1ccc(NC(=O)Nc2cccc3c2O[C@@H](CN(C)C)[C@@H](C)CN([C@H](C)CO)C3=O)cc1	nt	7	5	nt
COc1ccc(C(=O)N2CCC2(C)C(=O)O)cc1F (stereo not drawn)	1	-3	79*	nt
CC(C)(C)c1cc(C(F)(F)F)n2ncc(-c3ccccc3)c2n1	-4	-2	-3	0
O=C(C[C@@H]1CC[C@@H]2[C@H](COC[C@H](O)CN2C(=O)c2ccncc2)O1)NCc1ccc(-c2ccccc2)cc1	nt	3	-1	nt
COc1ccc(NC(=O)N(C)C[C@H]2OCCCC[C@H](C)Oc3ccc(NS(=O)(=O)c4cccs4)cc3C(=O)N([C@H](C)CO)C[C@@H]2C)cc1	nt	-1	2	nt
COc1ccc(-c2ccc3c(c2)[C@@H]2[C@@H](CCN2C(=O)C2CCOCC2)[C@@H](CO)N3C)cc1	nt	-19	115*	nt
COc1ccc(NC(=O)Nc2ccc3c(c2)C(=O)N([C@H](C)CO)C[C@H](C)[C@H](CN(C)C(=O)Nc2ccc(OC)cc2)OCCCC[C@H](C)O3)cc1	nt	5	9	nt
C[C@@H]1CN([C@H](C)CO)C(=O)Cc2cc(NC(=O)Nc3cccc4ccccc34)ccc2O[C@H]1CN(C)Cc1ccc(-c2ccccc2)cc1	nt	nt	-2	nt
O=C(c1ccco1)N1CCCC(N2CCN(c3ccccc3F)CC2)C1 (stereo not drawn)	1	4	1	-6
C[C@H](CO)N1C[C@H](C)[C@H](CN(C)C(=O)Nc2ccc3c(c2)OCO3)Oc2c(NS(=O)(=O)c3ccc(F)cc3)cccc2C1=O	nt	0	-9	nt
Cc1ccc(S(=O)(=O)Nc2ccc3c(c2)C(=O)N([C@H](C)CO)C[C@H](C)[C@@H](CN(C)C)O3)cc1	nt	2	?	nt
SMILES	Glyco luc inh	PglD DTNB	DENV2 CPE rescue	Rtt109 HAT inh
CC(=O)N1[C@@H]2Cn3c(ccc(-c4ccccc4)c3=O)[C@H]1[C@@H](C(=O)Nc1ccccc1)[C@@H]2CO	nt	-1	5	nt
CCOC1=C2[C@H](c3ccc(CC)cc3)N(S(=O)(=O)c3ccc(C)cc3)C[C@H]2C(C#N)(C#N)C(C#N)(C#N)C1	33*	1	1	nt
O=S(=O)(c1cccc(Br)c1)N1CCN(C(=S)NCC2CCCO2)CC1 (stereo not drawn)	1	nt	68*	nt
COCC(=O)Nc1ccc2c(c1)C(=O)N(C)C[C@H](OC)[C@@H](C)CN(Cc1cncnc1)[C@H](C)CO2	nt	-3	10	nt
CCC(=O)N(C)C[C@H]1Oc2cc(-c3ccccc3F)ccc2S(=O)(=O)N([C@@H](C)CO)C[C@H]1C	nt	4	-7	nt
C[C@H]1CN([C@@H](C)CO)C(=O)Cc2cc(NC(=O)CCN3CCOCC3)ccc2O[C@H]1CN(C)Cc1ccncc1	nt	5	-6	nt
CCCCC1=CC2=C(c3ccco3)C(=O)C(C)(OC(=O)c3ccc(OC)cc3)C(=O)C2=CN1C1CC1 (stereo not drawn)	2	2	53*	-5
CC(=O)c1ccc(NC(=O)c2ccc(NC(=O)CCS(=O)(=O)c3cccs3)cc2)cc1	-2	0	nt	9
COc1ccc(C(C)=O)cc1CSc1nnc(Nc2ccccc2)s1	-4	-2	nt	0
CCC(=O)Nc1nnc(/C=C/c2ccc(OC)cc2)s1	-2	nt	58*	-8
COc1ccc2c(c1)[C@H]1[C@H](CO2)[C@H](c2ccccc2)[C@]2(C)C(=O)Nc3cc(OC)c(OC)cc3C(=O)N12	59*	-6	?	10
C[C@@H]1CN([C@@H](C)CO)C(=O)c2cc(NS(=O)(=O)c3ccc(F)cc3)ccc2O[C@@H](C)CCCCO[C@@H]1CN(C)C(=O)CCCN(C)C	nt	-1	83*	nt
CC(=O)NC[C@H]1[C@H](c2ccc(C3=CCCC3)cc2)[C@@H](CO)N1C(=O)NC(C)C	nt	1	-8	nt
CCCNC(=O)[C@H]1[C@H](CO)[C@H]2Cn3c(ccc(-c4ccc(OC)cc4)c3=O)[C@H]2N1CC	nt	nt	10	nt
CSc1ccccc1NC(=O)c1cc(S(=O)(=O)N(C)C)ccc1N1CCCC1	0	-2	-1	2
CC(C)NC(=O)N(C)C[C@H]1Oc2ccc(NC(=O)C3CCCCC3)cc2CC(=O)N([C@@H](C)CO)C[C@H]1C	nt	2	10	nt
COc1ccc(-c2cc(C(=O)NCC(c3ccccc3)N(C)C)c3ccccc3n2)cc1OC (stereo not drawn)	30*	9	?	-5

Assay outcomes: PubChem BioAssay, Broad Institute
